Test results from PubChem BioAssay (NCI).
The panel holds about 83,000 compounds, 20% with a hit somewhere; the sample as a whole holds those more often.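 Percent growth is the endpoint: 0 to 100 indicates growth inhibition (40 means 60% inhibition), 0 means no net growth, and negative values indicate cell death.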 Unmarked numbers belong to inactive results. The source made the active and inactive calls. The calls were made as follows: active = growth percent below 10; inactive = the rest.

System: MDA-MB-468 breast
Experiment: NCI-60 one-dose screen, 48 h (100 = growth as untreated, 0 = no growth, -100 = all killed)
Settings: 10 µM unless noted

| SMILES | growth |
| --- | --- |
| O=C(NC(Cc1ccccc1)C(=O)CCl)OCc1ccccc1 (stereo not given) | 79.8% |
| CCCCCC(=C/c1ccccc1)/C=N/N=C(N)N | -87.4% (active) |
| COc1cc(C2C3=C(COC3=O)N(CCO)c3cc4c(cc32)OCO4)cc(OC)c1OC (stereo not given) | 0.559% (active) |
| C#Cc1cccc(NC(=O)C2CCCN(C(=O)CCl)C2)c1 (stereo not given) | 66.3% [8.25 µM] |
| COc1ccc2cn3c4ccc(O)cc4[nH]c(=O)c3c2c1 | -11.9% (active) |
| CSc1nc(N)c(N=Nc2ccc(S(=O)(=O)Nc3nnc(C)s3)cc2)c(=O)[nH]1 | 93.4% |
| CC(=O)OCC1O[C@@H](OC(C)=O)[C@@H](NC(=O)NS(=O)(=O)c2ccccc2)C(OC(C)=O)[C@@H]1OC(C)=O (stereo not given in full) | 107% |
| COc1ccc(/C=C2\CN(C(=O)C(Cl)Cl)C/C(=C\c3ccc(OC)cc3)C2=O)cc1 | -27.5% (active) |
| c1cnc2[nH]cc(-c3csc(-c4cn(CCCN5CCCCC5)c5ccccc45)n3)c2c1 | 70.2% |
| Cn1c2ccccc2c2c3c(c4c5ccccc5n(C)c4c21)C(=O)OC3 | 101% |
| C/C(=N\Nc1ccc(Cl)cn1)c1ccccn1 | -41% (active) |
| CN(C)c1ncnc2c1ccn2C1OC(CO)C(O)C1O (stereo not given) | -64.3% (active) |
| C/C(=N/NC(N)=S)c1sc(Nc2cccc(Cl)c2)nc1C | 47.3% |
| O=c1[nH]c(=O)[nH]c(=S)[nH]1 | 95.8% |
| CCOC(=O)C1=C(N)Oc2cc(OC)ccc2C1c1ccc(F)c(F)c1 (stereo not given) | -37.8% (active) |
